# Measured values from paper PMC4336329 (PLoS ONE, 2015).
# Screen size: about 310,000 compounds; about 14,000 (4.5%) showed an effect of 50% or more. Effects have a minus sign here. For the sample, strong results were picked, then their nearest neighbours and some compounds at random.
# Biological target: human ether-à-go-go-related gene (hERG) potassium channel (human, UniProt Q12809)
# Assay: primary screen, population patch clamp on CHO cells stably expressing hERG; higher = less effect of the substance
# 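Note: peak tail current of the secondary pulse compared with the same well before compound.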
# Sequence of human ether-à-go-go-related gene (hERG) potassium channel (Q12809 whole entry, looked up): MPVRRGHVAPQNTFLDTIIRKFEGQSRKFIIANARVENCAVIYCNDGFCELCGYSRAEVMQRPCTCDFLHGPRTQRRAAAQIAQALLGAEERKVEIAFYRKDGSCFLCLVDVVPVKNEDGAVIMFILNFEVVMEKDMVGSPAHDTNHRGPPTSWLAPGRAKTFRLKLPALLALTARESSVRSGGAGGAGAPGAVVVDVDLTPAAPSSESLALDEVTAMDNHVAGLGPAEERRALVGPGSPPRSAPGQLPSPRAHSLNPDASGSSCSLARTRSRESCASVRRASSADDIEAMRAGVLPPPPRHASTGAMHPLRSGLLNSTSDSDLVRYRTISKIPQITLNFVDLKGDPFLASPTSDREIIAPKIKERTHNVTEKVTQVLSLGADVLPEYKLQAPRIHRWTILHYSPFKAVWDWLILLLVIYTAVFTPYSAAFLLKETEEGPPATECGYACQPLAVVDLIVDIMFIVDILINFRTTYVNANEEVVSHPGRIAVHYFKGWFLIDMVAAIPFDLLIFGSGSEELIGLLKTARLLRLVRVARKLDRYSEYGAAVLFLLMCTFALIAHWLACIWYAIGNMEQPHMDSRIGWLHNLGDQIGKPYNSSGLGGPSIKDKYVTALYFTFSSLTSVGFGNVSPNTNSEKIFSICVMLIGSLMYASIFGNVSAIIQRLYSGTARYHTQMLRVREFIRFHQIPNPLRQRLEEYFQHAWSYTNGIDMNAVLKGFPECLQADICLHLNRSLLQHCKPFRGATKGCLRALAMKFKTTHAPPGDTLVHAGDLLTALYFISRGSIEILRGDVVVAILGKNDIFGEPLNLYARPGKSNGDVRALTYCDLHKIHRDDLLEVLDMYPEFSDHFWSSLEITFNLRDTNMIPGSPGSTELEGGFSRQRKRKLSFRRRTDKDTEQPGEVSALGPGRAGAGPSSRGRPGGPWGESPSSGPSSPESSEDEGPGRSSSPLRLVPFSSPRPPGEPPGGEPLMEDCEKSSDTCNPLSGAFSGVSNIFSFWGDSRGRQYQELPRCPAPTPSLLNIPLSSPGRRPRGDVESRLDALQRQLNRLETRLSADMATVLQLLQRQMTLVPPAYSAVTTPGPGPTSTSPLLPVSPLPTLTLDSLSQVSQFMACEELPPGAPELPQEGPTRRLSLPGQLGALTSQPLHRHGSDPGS
row,SMILES,"hERG current change (%, negative = inhibition) at 10uM [%]"
1,OC(COc1ccc2cc(Br)ccc2c1)CN1CCCC1 (stereo not shown),-70.2
2,Cc1ccc(OCC(=O)NCc2ccccn2)cc1,12.4
3,CCN(CC)CCN1CCn2c3c(c4cc(C)ccc42)CCCC31.Cl (stereo not shown),-76.3
4,CN1CCN(C(=O)c2cc(=O)c3cc(Cl)ccc3o2)CC1,-28.1
5,COc1cccc(NC(=O)CC2(CC(=O)O)CCCC2)c1,-39.8
6,CC(C)C(=O)Nc1ccc(C(=O)NNC(=O)c2ccco2)cc1,7.75
7,CCN1CCN(Cc2cc(C(C)(C)C)c(O)c(C(C)(C)C)c2)CC1,-26.5
8,Cc1sc2ncnc(N3CCC(C(=O)NNC(=O)COc4ccc(Br)cc4)CC3)c2c1C,-68.5
9,CCC1CCCCN1C(=O)c1cccc(S(=O)(=O)Nc2cc(C(F)(F)F)ccc2Cl)c1 (stereo not shown),2.59
10,O=C(c1cc(-c2ccccc2)nc2ccccc12)N1CCCC1,2.55
11,Cc1ccc(CC(=O)N2CCN(c3cccc(C(F)(F)F)c3)CC2)cc1,-9.64
12,CC(=O)c1cccc(NC(=O)c2ccc3c(=O)n4c(nc3c2)CCCCC4)c1,-75.5
13,O=C(Cn1nnc(-c2ccccc2)n1)Nc1cccc(S(=O)(=O)N2CCCC2)c1,-2.26
14,CCc1ccc2oc(-c3cc(N=Cc4cccc(OC)c4O)ccc3O)nc2c1,24.3
15,CCOc1ccccc1N1CCN(Cc2c(C)n(C)n(-c3ccccc3)c2=O)CC1,-20.5
16,COCC(=O)N1CCC(n2nnc3cc(C(F)(F)F)ccc32)CC1,-22
17,CC(C)CCN1CCN(Cc2cccn2-c2cccnc2)CC1CCO (stereo not shown),-32.5
18,CCC(CC)NC(=O)COC(=O)c1ccc(OCC(=O)Nc2ccccc2OC)c(OC)c1,11.4
19,Cc1cccn2c(CN[C@@H]3CCCC[C@H]3c3ccccc3)c(C(=O)N3CCOCC3)nc12,-12.9
20,COc1ccccc1NC(=O)CN1CCC(C(=O)c2ccc(F)cc2)CC1,-38.5

row,SMILES,"hERG current change (%, negative = inhibition) at 10uM [%]"
1,Cn1c(=O)c(=O)n(C)c2cc(N3CCCC3)c(NS(=O)(=O)c3ccc(Cl)cc3)cc21,-44.3
2,COc1cccc(CC(=O)OC(C)C(=O)NCc2ccc3c(c2)OCO3)c1 (stereo not shown),-3.97
3,COc1ccc(C2=NCC(=O)N(CC(=O)NCc3ccco3)c3sc4c(c32)CCCC4)cc1,-35.7
4,OC(COC1CCCCC1)CN1CCN(c2ccccc2)CC1 (stereo not shown),-29.8
5,O=C(COC(=O)/C=C/c1ccccc1Cl)NC1CCCC1,14.6
6,CC1CCCN(CCS(=O)(=O)c2ccccc2)C1 (stereo not shown),3.59
7,Cc1cccc(N(C(=O)c2csnn2)C(C(=O)NCc2ccccc2)c2cccs2)c1 (stereo not shown),-9.49
8,COc1ccc(CNC(=O)c2ccc3c(=O)n(CCCN4CCCC4=O)c(=S)[nH]c3c2)cc1,19
9,O=C(C1CCN(S(=O)(=O)c2ccccc2)CC1)N1CCC1,12.3
10,CCCCN(CCCNC(=O)C1CCN(C(=O)c2cc3sccc3n2C)CC1)Cc1ccccc1,-60.8
11,COc1ccc(-c2oc(/N=C/N3CCOCC3)c(C#N)c2-c2ccc(OC)cc2)cc1,13.9
12,CCOC(=O)N1CCN(S(=O)(=O)c2ccc3c4c(cccc24)C(=O)N3)CC1,-14.5
13,CCOc1ccc(S(=O)(=O)NCCC(=O)OC(C)C(=O)N2CCc3ccccc32)cc1 (stereo not shown),-22.6
14,C=CCNC(=O)C1CCN(c2ccc(S(=O)(=O)N3CCOCC3)cc2[N+](=O)[O-])CC1,-24
15,CCC(=O)c1ccccc1OCCCN1C(=O)NC(C)(C)C1=O,0.00578
16,CC[N+](CC)(CC#CCO)CC#Cc1ccccc1.[Br-],33.7
17,Cc1nn(C(C)C(=O)N2CCc3ccccc32)c(C)c1[N+](=O)[O-] (stereo not shown),10
18,O=C(O)/C=C/C(=O)N1CCN(C(c2ccccc2)c2ccccc2)CC1,40.8
19,Cc1ccc(CN2C(=O)N/C(=C/c3ccc(-c4ccc(C(=O)O)cc4)o3)C2=O)cc1,0.0417
20,c1ccc(CN2CCN(Cc3c[nH]c4ccccc34)CC2)cc1,-30.2
